Most compounds without a hit are left out; they make up all but 5.9% or so of the library.
Gal4-VP16 FLuc: Gal4-VP16 reporter inhibition counter-screen; Drosophila S2 Gal4-VP16 UAS-luciferase, luminescence, 20 h; Potency, µM (highest dose often 53.6 µM), for the others: at the highest dose activity, negative = inhibition, hits mostly inhibitors; 310,000 tested, 3.5% active;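 note: Gal4-VP16 expression switched on by copper sulfate through the metallothionein promoter; % is set by controls: 0 for no effect and ±100 for the full control effect; nearly all actives have a fitted effect of over 50% in size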
GLP-1R inv ag: GLP-1 receptor (human) inverse agonism | P43220 | HEK293 GLP-1R CRE-luciferase, luminescence, 24 h; GLP-1R form is constitutively active | 410,000 tested, 1.6% active | Potency, µM (highest dose often 38.3 µM), for the others: top-dose activity change, negative = inhibition, actives largely listed as inhibitors; note: % is set by controls: 0 for no effect and ±100 for the full control effect; nearly all actives have a fitted effect of over 55% in size
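Inverse agonism was detected as reduced cAMP-driven luciferase luminescence after 24 h compound treatment. The cells were HEK293 clones expressing constitutively active human GLP-1R with the reporter. Reporter-only and GPR119 cell lines served as counterscreen controls.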
RORgamma inh: blocks mouse ROR gamma transcriptional activity; Drosophila S2 Gal4-RORgamma UAS-luciferase reporter, 20 h; Potency, µM (top dose mostly 53.6 µM), for the others: at the highest dose activity change, negative = inhibition, usual class: inhibitors; P51450; 310,000 tested, 5.4% active; AID 2551; note: % is set by controls: 0 for no effect and ±100 for the full control effect; nearly all actives have a fitted effect of over 60% in size
Target sequence (P51450 whole entry, looked up, the tested form may be a part): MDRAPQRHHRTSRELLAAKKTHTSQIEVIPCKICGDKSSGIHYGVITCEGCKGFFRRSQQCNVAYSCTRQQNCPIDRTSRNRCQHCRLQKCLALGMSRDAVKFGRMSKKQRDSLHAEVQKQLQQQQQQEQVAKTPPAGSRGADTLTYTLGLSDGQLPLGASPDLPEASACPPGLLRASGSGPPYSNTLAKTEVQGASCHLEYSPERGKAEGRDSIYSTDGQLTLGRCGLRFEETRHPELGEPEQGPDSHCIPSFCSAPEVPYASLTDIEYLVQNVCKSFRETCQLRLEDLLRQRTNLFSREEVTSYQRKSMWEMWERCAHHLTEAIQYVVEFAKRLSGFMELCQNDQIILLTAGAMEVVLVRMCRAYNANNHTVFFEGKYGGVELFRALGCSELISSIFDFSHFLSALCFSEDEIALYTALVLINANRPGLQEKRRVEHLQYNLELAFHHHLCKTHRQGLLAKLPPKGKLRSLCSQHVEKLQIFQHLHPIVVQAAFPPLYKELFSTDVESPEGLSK
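Luminescence from a UAS-regulated Photinus luciferase reporter in stably transfected Drosophila Schneider cells is measured; decreased signal marks ROR gamma inhibition. Fusion expression is induced by 700 uM copper sulfate for 20 hr.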
GLP1R ag: GLP-1 receptor (human) agonism | Potency, µM (series often up to 45.6 µM), for inactives: at the highest dose activation, usual class: activators | AID 624172 | P43220 | HEK293 GLP-1R CRE-luciferase, luminescence, 4-6 h; cells express a hypersensitive GLP-1R form | 380,000 tested, 0.007% active; note: % of control where 0% means no effect
HEK293 tox: cytotoxicity counter-screen for GLP-1 receptor inverse agonists | HEK293 cAMP-luciferase reporter cells, luminescence, 24 h | Potency, µM (doses to about 38.3 µM), for inactives: at the highest dose activity change, negative = inhibition, usual class: inhibitors | 410,000 tested, 0.13% active;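 note: loss of luciferase light is scored as toxicity; % is set by controls: 0 for no effect and ±100 for the full control effect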
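MLSMR compounds, 24 hr on cells at 37 deg C/5% CO2; luminescence after luciferase reagent (12 min RT). Inhibition counted as the undesired cytotoxic outcome.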
* = called active by the depositor; ? = inconclusive; . = no result shown; [ ] = remark or other dose. Calls come from the whole dose curve; as a rule, active = well fitted curve in the direction sought with a large enough effect; inconclusive = small, poorly fitted or top-dose-only effect, or another doubt; inactive = no such curve, though single readings can be large; an effect the other way counts as inactive or inconclusive. Potency is the fitted concentration of half-maximal effect.

SMILES	Gal4-VP16 FLuc	GLP-1R inv ag	RORgamma inh	GLP1R ag	HEK293 tox
N=C(N)SCc1cn(-c2ccccc2)nc1-c1ccc(Br)cc1	?	?	11µM*	-7%	?
O=C(N/N=C/c1cccc2cccnc12)c1ccccc1O	0.79µM*	?	0.35µM*	-5%	?
Cc1ccccc1Nc1c(-c2ccc(N3CCOCC3)cc2)nc2ccc(Br)cn12	.	?	.	.	0%
CC(C)CC1=NN(C(=O)c2cccnc2)C(O)(C(F)(F)F)C1 (configuration not stated)	13µM*	?	11µM*	-3%	-10%
COC(=O)c1ccc2nc(NC(=O)C3CCCCC3)sc2c1	-2%	17%	-17%	-5%	2%
COc1ccccc1NC(=S)N(c1ccccc1)C(C)C	-5%	0%	?	4%	-12%
S=c1[nH]nc(-c2cc(-c3ccco3)[nH]n2)n1-c1cccc2ccccc12	-2%	4%	24%	0%	1%
CCCOC(=O)c1c(NC(=O)C2c3ccccc3Oc3ccccc32)sc2c1CCC(C)C2 (configuration not stated)	.	-6%	.	.	7%
O=C(O)CCCc1nc(-c2ccc(Cl)cc2)no1	?	-20%	0.35µM*	-8%	8%
CCNC(=S)N=Nc1c(O)n(Cc2ccc(Cl)cc2)c2ccccc12	?	?	4.5µM*	9%	-7%
Cn1c2ccccc2c2cc(/C=N/NC(=O)c3ccc(O)cc3O)ccc21	?	?	?	-1%	-17%
CCOCCn1c(COc2ccc(C)cc2)nc2ccccc21	5%	7.1µM*	?	9%	0%
Cc1cc(C)cc(NC(=O)c2cc(S(=O)(=O)N3CCc4ccccc43)cn2C)c1	.	-3%	.	.	11%
CCOCCCNC(=O)c1cnc2sc(N3CCCCC3)nn2c1=O	.	4%	.	.	-5%
Clc1ccccc1OCCCCn1ccnc1	.	5%	4%[0.365 µM]	10%	6%
COC(=O)c1ccc(CN2CCCC(CNC(=O)Cc3ccc(OC)cc3)C2)cc1 (configuration not stated)	1%	-16%	1%	-2%	-13%
COc1ccc(NC(=O)c2cncc(Br)c2)cc1S(N)(=O)=O	4%	-19%[0.307 µM]	11µM*	7%	-9%[0.307 µM]
Cc1cccc(C(=O)NC(NCCc2ccccc2)C(Cl)(Cl)Cl)c1 (configuration not stated)	2%	4.5µM*	20%	5%	83%
Cc1cc2c(N)cccc2nn1	-23%	16%	13µM*	0%	2%
Cc1ccc(Cl)cc1N1CCN(CCCNC(=O)C2COc3ccccc3C2)CC1 (configuration not stated)	.	7%	.	.	10%
O=C(Nc1ccccc1)N1CC2(CCN(S(=O)(=O)c3ccccc3)CC2)C1	?	.	23%	.	.
Cc1cc(S(=O)(=O)NCc2ccccc2)ccc1OCC(=O)Nc1cccc([N+](=O)[O-])c1	11µM*	-1%	34%	-3%	6%[1.53 µM]
CCOc1ccc(NC(=S)NC(=O)c2c(Cl)cnn2CC)c([N+](=O)[O-])c1	?	5%	7.9µM*	-1%	-4%
CCn1c(-c2ccccc2)c[nH]c1=S	8.9µM*	-15%	1.1µM*	1%	-24%
COc1ccc(/C=C/C2=CC(C)(C)NC(=S)N2)cc1OC	-16%	?	3.2µM*	23%	?
SMILES	Gal4-VP16 FLuc	GLP-1R inv ag	RORgamma inh	GLP1R ag	HEK293 tox
COc1ccc(NC(=O)Cn2c(SCc3ccc(C)cc3)nc3cccnc32)cc1OC	.	?	.	.	-15%
O=C(c1cccnc1)N1N=C(C2CC2)CC1(O)C(F)(F)F (configuration not stated)	-1%[10 µM]	?	?	11%	?
CN(C)CCN(Cc1ccccc1)c1ccnc(N(C)C)c1C#N	10%	1%	1%	6%	1%
CC(C)c1ccc(Nc2nnc(SCC(=O)Nc3ncc(S(=O)(=O)c4ccc([N+](=O)[O-])cc4)s3)s2)cc1	-4%	14%	10µM*	-8%	2%
CCOc1cccc(-c2cc(-c3n[nH]c(=S)n3CC)c3ccccc3n2)c1	?	-21%	0.13µM*	15%	4%
COC(=O)CSc1nc(N)c2c3c(sc2n1)CCCC3	5%	2%	?	?	-9%
Cc1noc(-c2ccc(Cl)cc2)c1C(=O)O/N=C(\N)c1ccc(C(C)(C)C)cc1	7.9µM*	?	7.1µM*	20%	?
CNc1ncncc1-c1ccccc1C(F)(F)F	-2%	.	-10%	.	.
CC(C)(C)c1cc(C(=O)NC2CC2)n(Cc2ccc(F)cc2)n1	-9%	?	9%	10%	-3%
CCCCN(CC)C(=O)Cn1nc(C)c2c(C)n(-c3ccccc3)nc2c1=O	.	-7%	.	.	-2%
Cc1cc(C(=O)CCl)c(C)n1-c1ccon1	?	4%	8.9µM*	-3%	-26%
COc1cc(C[C@H]2C(=O)OC[C@@H]2Cc2ccc(OC)c(OC)c2)ccc1O	1.1µM*	.	6.3µM*	.	.
COc1ccccc1C(=O)NC(=S)Nc1cccnc1Cl	?	?	10µM*	-6%	-2%
COc1ccc(-c2cc(C(F)(F)F)nc(-n3ccnc3C)n2)cc1	?	11%	11µM*	-1%	62%
CCOCN(C(=O)Cn1cnc2ccccc21)c1c(C)cccc1CC	2%	?	-27%	6%	14%
c1ccc(CO/N=C(\c2ccc(C3CC3)nc2)C2CC2)cc1	3%	7.9µM*	37%	-2%	2%
O=C(Nc1ccc2oc(Cc3ccc(Cl)cc3)nc2c1)c1cccnc1	2%[0.365 µM]	?	-45%	5%	-9%
O=C(NC(=S)NC(=O)c1ccccc1F)c1ccccc1F	5.6µM*	44%	?	5%	-3%
O=C(CSc1ccc2c(c1)OCCO2)Nc1ncc(Cl)cc1Cl	-1%	0%	25%	20%	3%
CCN1C(=O)/C(=C\c2ccncc2)SC1=Nc1ccc(C)c(C)c1	?	0%	11µM*	6%	-3%
O=C(NCc1cccs1)c1ccc2c(c1)sc1nc(-c3ccccc3)cn12	.	-5%	.	.	-2%
CC(C)NCCOc1cccc(Br)c1	-2%	-17%	-8%	-4%	-1%
O=C(Nc1ccc(Cl)cc1)Nc1ccc(N2CCOCC2)cc1	9%	?	21%	0%	-23%
